Laboratory results from PubChem BioAssay (EPA / NIEHS).
Inconclusive results are not listed. Calls of active or inactive are those of the source. How the source made its calls, unless noted: active means hit-call score of the fitted dose curve at least 0.9, where 1 is the maximum; inconclusive means response in the unintended direction; inactive means score below 0.9.

How the values were obtained:
[1] = ATG_TAL_CIS: Attagene CIS-FACTORIAL HepG2 Assay for human TAL Basal Promoter (AID 2282966; active means hit-call score of the fitted dose curve at least 0.9, where 1 is the maximum; inactive means score below 0.9;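 further: background control endpoint measuring basal TAL promoter reporter mRNA not a specific factor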); settings: HepG2 Attagene cis-factorial TAL promoter reporter; actives raise or lower the signal
In short: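 Background-control endpoint: basal TAL promoter reporter transcripts in transiently transfected HepG2, measured 24 h after dosing. Read-out by RT-PCR with fluorescent primer extension and capillary electrophoresis; gain or loss of signal fitted relative to DMSO.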

[2] = ATG_TGFb_CIS: Attagene CIS-FACTORIAL HepG2 Assay for human Transforming Growth Factor (TGF) (AID 2282967; active means hit-call score of the fitted dose curve at least 0.9, where 1 is the maximum; inactive means score below 0.9); settings: HepG2 Attagene CIS TGFb reporter, mRNA transcription; actives raise or lower the signal
In short: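 Bidirectional fitting relative to DMSO gave the endpoint. Underlying data: reporter mRNA from HepG2 cells carrying transiently transfected cis-regulated reporter constructs, harvested 24 h after dosing and analyzed by RT-PCR and capillary electrophoresis.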

[3] = ATG_VDRE_CIS: Attagene CIS-FACTORIAL HepG2 Assay for human Vitamin D Receptor Element (VDRE) (AID 2282968; active means hit-call score of the fitted dose curve at least 0.9, where 1 is the maximum; inactive means score below 0.9); settings: HepG2 VDRE cis-reporter transcription, actives raise or lower the signal
In short: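 Measures endogenous factor activity through cis-element-driven reporter transcripts in transiently transfected HepG2. Cells are treated 24 h; reporter mRNA is quantified by RT-PCR and capillary electrophoresis; fitting is bidirectional.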

[4] = target: Nuclear receptor subfamily 1 group I member 3 (Homo sapiens) (UniProt Q14994); assay: ATG_CAR_TRANS: Attagene TRANS-FACTORIAL HepG2 Assay for human Constitutive Androstane Receptor (CAR) (AID 2282969); settings: HepG2 Attagene TRANS-FACTORIAL CAR reporter;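 further: activators raise reporter mRNA above DMSO so AC50 marks induction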
In short: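 Signal is reporter mRNA induction relative to DMSO, measured 24 h after dosing by RT-PCR with fluorescent primer extension and capillary electrophoresis. Human HepG2 liver cells carried transiently transfected chimeric NR-Gal4/GAL4-UAS reporter constructs.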

[5] = target: X-box-binding protein 1 (Homo sapiens) (UniProt P17861); assay: ATG_Xbp1_CIS: Attagene CIS-FACTORIAL HepG2 Assay for human X-box Binding Protein 1 (XBP1) (AID 2282972; active means hit-call score of the fitted dose curve at least 0.9, where 1 is the maximum; inactive means score below 0.9); settings: HepG2 XBP1 cis-element reporter, Attagene multiplex; actives raise or lower the signal
In short: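 Reporter transcripts were quantified by RT-PCR with fluorescent primer extension and capillary electrophoresis after 24 h chemical exposure. Cells: transiently transfected HepG2 carrying cis-regulated reporter constructs; data fitted bidirectionally relative to DMSO.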

[6] = ATG_M_19_TRANS: Attagene TRANS-FACTORIAL HepG2 Assay for M19 Transcription Factor (Internal Marker) (AID 2282974); settings: HepG2 Attagene TRANS-FACTORIAL M19 internal marker reporter
In short: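 Reporter mRNA induction was measured in transfected HepG2 cells 24 h after dosing. Endpoint fitted upward relative to DMSO and serves as a background control within the multiplexed TRANS panel.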

[7] = target: Bile acid receptor (Homo sapiens) (UniProt Q96RI1); assay: ATG_FXR_TRANS: Attagene TRANS-FACTORIAL HepG2 Assay for Farnesoid X Receptor (FXR) (AID 2282979); settings: HepG2 Attagene TRANS FXR-GAL4 reporter transcription;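 further: hits raise reporter mRNA above DMSO so AC50 marks FXR activation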
In short: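 Reporter transcripts from transfected HepG2 cells were measured 24 h after dosing, using RT-PCR with capillary electrophoresis of 6-FAM-labelled fragments. The read-out reflects activity of exogenous FXR-Gal4 chimera on GAL4-UAS units, with induction relative to DMSO.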

[8] = target: Hepatocyte nuclear factor 4-alpha (Homo sapiens) (UniProt P41235); assay: ATG_HNF4a_TRANS: Attagene TRANS-FACTORIAL HepG2 Assay for human Hepatocyte Nuclear Factor 4 alpha (HNF4a) (AID 2282982); settings: HepG2 HNF4a transactivation reporter, mRNA readout
In short: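 Multiplexed reporter assay: transfected HepG2, 24 h exposure, total RNA → oligo(dT) RT → PCR → 6-FAM extension → HpaI digest → CE fluorescence. DMSO = negative control.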

[9] = ATG_M_32_TRANS: Attagene TRANS-FACTORIAL HepG2 Assay for M32 Transcription Factor (Internal Marker) (AID 2282984); settings: HepG2 Attagene TRANS M32 internal marker reporter
In short: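 Cell-based TRANS-format assay in HepG2: exogenous chimeric GAL4 reporter units transiently expressed, compounds applied 24 h. Reporter mRNA detected by RT-PCR plus capillary electrophoresis; this readout is an internal background marker.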

[10] = target: Nuclear receptor subfamily 4 group A member 2 (Homo sapiens) (UniProt P43354); assay: ATG_NURR1_TRANS: Attagene TRANS-FACTORIAL HepG2 Assay for human Nuclear Receptor Related Protein 1 (NURR1) (AID 2282985); settings: HepG2 Attagene TRANS reporter, mRNA readout
In short: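 Measures transcriptional activation by an exogenous NR-Gal4 chimera in transfected HepG2 liver cells. After 24 h, reporter RNA is reverse-transcribed, amplified and resolved by capillary electrophoresis; DMSO defines baseline.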

[11] = target: Transcriptional activator Myb (Homo sapiens) (UniProt P10242); assay: ATG_Myb_CIS: Attagene CIS-FACTORIAL HepG2 Assay for human Myeloblastosis (Myb) Proto-Oncogene Transcription Factor (AID 2282986; active means hit-call score of the fitted dose curve at least 0.9, where 1 is the maximum; inactive means score below 0.9); settings: HepG2 Attagene CIS-FACTORIAL Myb reporter transcription; actives raise or lower the signal
In short: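 Transiently transfected HepG2 cells, treated 24 h. Reporter mRNA quantified by RT-PCR/capillary electrophoresis; bidirectional fit relative to DMSO.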

[12] = target: Nuclear respiratory factor 1 (Homo sapiens) (UniProt Q16656); assay: ATG_NRF1_CIS: Attagene CIS-FACTORIAL HepG2 Assay for human Nuclear Respiratory Factor 1 (NRF1) Orphan Gene (AID 2282987; active means hit-call score of the fitted dose curve at least 0.9, where 1 is the maximum; inactive means score below 0.9); settings: HepG2 NRF1 cis-element reporter, Attagene multiplex; actives raise or lower the signal
In short: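 Cells (HepG2, transient MRTU transfection) are exposed to compound for 24 h, then RNA isolated and reporter mRNA amplified and fluorescently labelled. Fragments are separated by capillary electrophoresis; signal change is fitted bidirectionally relative to DMSO.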

[13] = ATG_GAL4_TRANS: Attagene TRANS-FACTORIAL HepG2 Assay for GAL4 (Internal Marker) (AID 2282976); settings: HepG2 Attagene TRANS GAL4 internal marker reporter
In short: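 In transfected human HepG2 liver cells dosed 24 h, GAL4 reporter mRNA serves as a baseline marker. Detection by RT-PCR with fluorescent capillary electrophoresis, activity fitted upward relative to DMSO.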

[14] = target: Oxysterols receptor LXR-alpha (Homo sapiens) (UniProt Q13133); assay: ATG_LXRa_TRANS: Attagene TRANS-FACTORIAL HepG2 Assay for human Liver X Receptor alpha (LXRa) (AID 2282980); settings: HepG2 Attagene TRANS reporter, LXRa transactivation
In short: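 Chemical-induced reporter mRNA measured by RT-PCR with fluorescent labelling and capillary electrophoresis after 24 h dosing of transiently transfected HepG2 cells expressing exogenous NR-Gal4 chimeras; increases scored against DMSO baseline.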

[15] = target: Oxysterols receptor LXR-beta (Homo sapiens) (UniProt P55055); assay: ATG_LXRb_TRANS: Attagene TRANS-FACTORIAL HepG2 Assay for human Liver X Receptor beta (LXRb) (AID 2282981); settings: HepG2 Attagene TRANS GAL4-LXRb reporter, mRNA
In short: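 After 24 h of chemical treatment, transfected HepG2 cells yield total RNA; reporter cDNA is PCR-amplified, FAM-labelled, HpaI-cut and run on capillary electrophoresis. Signal reflects chimeric LXRb-Gal4 activity on GAL4-UAS reporters.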

[16] = ATG_M_06_TRANS: Attagene TRANS-FACTORIAL HepG2 Assay for M06 Transcription Factor (Internal Marker) (AID 2282983); settings: HepG2 Attagene TRANS M06 internal marker reporter;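 on AC50: potency for rise in reporter mRNA above DMSO baseline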
In short: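 Background-control reporter readout: after 24 h chemical exposure of transiently transfected HepG2 (GAL4-UAS reporter units), mRNA quantified by RT-PCR with fluorescent labeling and capillary electrophoresis. Gain-of-signal fitting against DMSO baseline.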

[17] = target: Estrogen receptor (Homo sapiens) (UniProt P03372); assay: ATG_ERa_TRANS: Attagene TRANS-FACTORIAL HepG2 Assay for human Estrogen Receptor alpha (ERa) (AID 2282970); settings: HepG2 Attagene TRANS ERa GAL4 reporter, mRNA
In short: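 Reporter transcripts were measured 24 h after dosing by RT-PCR with fluorescent primer extension and capillary electrophoresis. The system is transiently transfected HepG2 expressing exogenous NR-Gal4 chimeras driving GAL4-UAS reporters; DMSO is the baseline.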

[18] = target: Glucocorticoid receptor (Homo sapiens) (UniProt P04150); assay: ATG_GR_TRANS: Attagene TRANS-FACTORIAL HepG2 Assay for human Glucocorticoid Receptor (GR) (AID 2282978); settings: HepG2 Attagene TRANS GR reporter, mRNA transcription;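 further: activators score as hits since higher reporter transcript over DMSO is fitted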
In short: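 Reporter transcript levels, detected by fluorescence after RT-PCR and capillary electrophoresis, served as the endpoint. HepG2 cells bearing transfected GAL4-UAS reporters responsive to NR-GAL4 chimeras were incubated with compound 24 h; DMSO defined baseline.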

[19] = target: Steroid hormone receptor ERR1 (Homo sapiens) (UniProt P11474); assay: ATG_ERRa_TRANS: Attagene TRANS-FACTORIAL HepG2 Assay for human Estrogen-Related Receptor alpha (ERRa) (AID 2282971); settings: HepG2 Attagene TRANS reporter, ERRa transactivation
In short: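 Reporter transcripts from ERRa-Gal4 chimera activity measured in transiently transfected human HepG2 cells 24 hours after dosing, using RT-PCR with 6-FAM primer extension, HpaI digestion and capillary electrophoresis; DMSO is baseline.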

Measured: AC50

Chain of Nuclear receptor subfamily 1 group I member 3 (Homo sapiens) (Q14994 whole entry, looked up, the tested form may be a part): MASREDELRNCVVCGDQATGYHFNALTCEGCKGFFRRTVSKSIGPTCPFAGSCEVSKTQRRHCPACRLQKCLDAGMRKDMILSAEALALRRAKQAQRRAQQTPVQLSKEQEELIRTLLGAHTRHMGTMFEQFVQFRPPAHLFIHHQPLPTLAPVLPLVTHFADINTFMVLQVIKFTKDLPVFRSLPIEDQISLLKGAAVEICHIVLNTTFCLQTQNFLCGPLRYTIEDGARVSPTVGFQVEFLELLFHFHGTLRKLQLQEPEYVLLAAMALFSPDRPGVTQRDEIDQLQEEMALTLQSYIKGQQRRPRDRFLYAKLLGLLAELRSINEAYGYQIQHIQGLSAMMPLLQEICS
Chain of Nuclear respiratory factor 1 (Homo sapiens) (Q16656 whole entry, looked up, the tested form may be a part): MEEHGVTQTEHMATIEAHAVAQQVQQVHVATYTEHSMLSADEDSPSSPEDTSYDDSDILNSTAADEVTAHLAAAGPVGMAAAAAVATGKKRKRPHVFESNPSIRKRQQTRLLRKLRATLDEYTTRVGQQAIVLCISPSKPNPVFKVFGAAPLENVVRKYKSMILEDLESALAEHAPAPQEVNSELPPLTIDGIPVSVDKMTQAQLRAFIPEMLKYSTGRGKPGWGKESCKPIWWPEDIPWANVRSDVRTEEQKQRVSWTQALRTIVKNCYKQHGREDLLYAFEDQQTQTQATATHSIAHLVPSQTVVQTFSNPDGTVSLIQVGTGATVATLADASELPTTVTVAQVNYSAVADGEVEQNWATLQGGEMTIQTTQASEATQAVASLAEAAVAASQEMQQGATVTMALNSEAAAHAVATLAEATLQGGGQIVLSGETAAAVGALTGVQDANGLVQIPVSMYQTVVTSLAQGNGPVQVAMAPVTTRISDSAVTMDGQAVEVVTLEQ
Chain of X-box-binding protein 1 (Homo sapiens) (P17861 whole entry, looked up): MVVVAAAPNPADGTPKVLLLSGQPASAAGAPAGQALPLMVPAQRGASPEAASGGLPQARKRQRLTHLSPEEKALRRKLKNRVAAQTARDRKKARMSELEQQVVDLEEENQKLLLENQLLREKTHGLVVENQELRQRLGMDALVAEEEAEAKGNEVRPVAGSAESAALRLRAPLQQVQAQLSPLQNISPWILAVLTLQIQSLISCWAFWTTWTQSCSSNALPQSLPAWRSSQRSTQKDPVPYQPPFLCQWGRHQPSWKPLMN
Chain of Oxysterols receptor LXR-alpha (Homo sapiens) (Q13133 whole entry, looked up, the tested form may be a part): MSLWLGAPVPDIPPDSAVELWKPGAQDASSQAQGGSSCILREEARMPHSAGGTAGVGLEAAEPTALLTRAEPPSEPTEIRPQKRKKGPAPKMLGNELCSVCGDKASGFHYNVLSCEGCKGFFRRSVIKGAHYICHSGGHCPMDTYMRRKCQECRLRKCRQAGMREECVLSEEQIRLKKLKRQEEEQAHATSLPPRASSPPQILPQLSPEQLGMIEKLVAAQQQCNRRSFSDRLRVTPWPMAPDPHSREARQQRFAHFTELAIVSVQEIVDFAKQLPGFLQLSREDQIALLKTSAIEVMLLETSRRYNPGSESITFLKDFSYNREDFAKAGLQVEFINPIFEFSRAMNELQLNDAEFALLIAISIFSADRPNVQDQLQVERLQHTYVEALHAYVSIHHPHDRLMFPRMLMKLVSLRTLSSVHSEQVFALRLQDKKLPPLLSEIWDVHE
Chain of Oxysterols receptor LXR-beta (Homo sapiens) (P55055 whole entry, looked up, the tested form may be a part): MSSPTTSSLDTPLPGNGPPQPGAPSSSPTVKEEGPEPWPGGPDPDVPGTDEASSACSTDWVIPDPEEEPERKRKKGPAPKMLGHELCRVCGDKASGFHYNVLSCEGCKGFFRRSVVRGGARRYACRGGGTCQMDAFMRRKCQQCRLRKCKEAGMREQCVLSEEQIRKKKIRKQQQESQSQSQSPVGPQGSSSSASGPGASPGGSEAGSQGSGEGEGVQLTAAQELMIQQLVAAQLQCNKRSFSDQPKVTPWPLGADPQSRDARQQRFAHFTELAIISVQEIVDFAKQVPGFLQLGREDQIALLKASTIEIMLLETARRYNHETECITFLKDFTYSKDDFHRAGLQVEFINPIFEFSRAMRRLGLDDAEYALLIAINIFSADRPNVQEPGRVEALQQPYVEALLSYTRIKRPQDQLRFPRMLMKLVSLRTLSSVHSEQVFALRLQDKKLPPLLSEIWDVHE
Chain of Nuclear receptor subfamily 4 group A member 2 (Homo sapiens) (P43354 whole entry, looked up, the tested form may be a part): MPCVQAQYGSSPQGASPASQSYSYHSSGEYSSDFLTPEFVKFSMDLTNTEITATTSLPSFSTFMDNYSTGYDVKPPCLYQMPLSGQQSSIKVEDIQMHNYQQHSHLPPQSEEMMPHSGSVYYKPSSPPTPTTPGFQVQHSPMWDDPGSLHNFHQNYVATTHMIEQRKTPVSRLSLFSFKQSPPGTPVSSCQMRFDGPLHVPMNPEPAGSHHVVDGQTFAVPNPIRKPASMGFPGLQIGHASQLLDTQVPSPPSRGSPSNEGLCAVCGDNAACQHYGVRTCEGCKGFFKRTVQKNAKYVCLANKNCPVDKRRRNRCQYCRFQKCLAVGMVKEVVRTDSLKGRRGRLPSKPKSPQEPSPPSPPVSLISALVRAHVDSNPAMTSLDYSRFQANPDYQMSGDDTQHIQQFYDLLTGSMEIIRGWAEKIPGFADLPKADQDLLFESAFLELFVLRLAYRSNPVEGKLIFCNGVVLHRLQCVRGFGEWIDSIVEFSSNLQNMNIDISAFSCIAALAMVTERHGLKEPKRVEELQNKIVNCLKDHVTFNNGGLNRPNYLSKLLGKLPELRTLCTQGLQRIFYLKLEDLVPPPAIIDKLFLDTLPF
Chain of Estrogen receptor (Homo sapiens) (P03372 whole entry, looked up, the tested form may be a part): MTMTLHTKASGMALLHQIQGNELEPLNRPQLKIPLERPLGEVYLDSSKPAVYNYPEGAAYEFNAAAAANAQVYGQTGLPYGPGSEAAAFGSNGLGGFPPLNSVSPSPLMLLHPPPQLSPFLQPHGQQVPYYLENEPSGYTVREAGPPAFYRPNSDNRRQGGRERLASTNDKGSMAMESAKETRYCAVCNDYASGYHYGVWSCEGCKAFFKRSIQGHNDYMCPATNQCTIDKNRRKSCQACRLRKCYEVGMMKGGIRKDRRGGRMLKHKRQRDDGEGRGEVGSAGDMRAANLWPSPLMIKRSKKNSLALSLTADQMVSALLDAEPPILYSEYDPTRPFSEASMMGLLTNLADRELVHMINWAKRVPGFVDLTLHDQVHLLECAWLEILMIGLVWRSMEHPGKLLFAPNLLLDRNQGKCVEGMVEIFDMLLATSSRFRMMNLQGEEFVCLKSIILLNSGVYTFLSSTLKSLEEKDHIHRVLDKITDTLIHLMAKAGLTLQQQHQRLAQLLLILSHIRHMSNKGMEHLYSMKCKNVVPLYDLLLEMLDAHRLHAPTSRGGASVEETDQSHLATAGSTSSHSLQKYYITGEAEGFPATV
Chain of Hepatocyte nuclear factor 4-alpha (Homo sapiens) (P41235 whole entry, looked up): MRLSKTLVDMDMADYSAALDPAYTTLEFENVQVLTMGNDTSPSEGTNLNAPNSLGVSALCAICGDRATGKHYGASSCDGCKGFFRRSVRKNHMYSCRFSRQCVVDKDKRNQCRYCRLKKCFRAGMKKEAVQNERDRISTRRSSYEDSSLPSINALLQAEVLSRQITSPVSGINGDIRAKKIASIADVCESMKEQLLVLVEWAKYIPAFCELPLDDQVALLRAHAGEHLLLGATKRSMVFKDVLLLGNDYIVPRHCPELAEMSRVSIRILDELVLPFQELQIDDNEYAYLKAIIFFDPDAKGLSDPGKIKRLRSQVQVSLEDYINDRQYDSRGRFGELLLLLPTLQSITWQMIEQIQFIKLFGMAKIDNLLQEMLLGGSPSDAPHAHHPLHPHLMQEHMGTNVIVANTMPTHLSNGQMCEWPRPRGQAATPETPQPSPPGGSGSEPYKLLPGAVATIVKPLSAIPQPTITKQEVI
Chain of Transcriptional activator Myb (Homo sapiens) (P10242 whole entry, looked up): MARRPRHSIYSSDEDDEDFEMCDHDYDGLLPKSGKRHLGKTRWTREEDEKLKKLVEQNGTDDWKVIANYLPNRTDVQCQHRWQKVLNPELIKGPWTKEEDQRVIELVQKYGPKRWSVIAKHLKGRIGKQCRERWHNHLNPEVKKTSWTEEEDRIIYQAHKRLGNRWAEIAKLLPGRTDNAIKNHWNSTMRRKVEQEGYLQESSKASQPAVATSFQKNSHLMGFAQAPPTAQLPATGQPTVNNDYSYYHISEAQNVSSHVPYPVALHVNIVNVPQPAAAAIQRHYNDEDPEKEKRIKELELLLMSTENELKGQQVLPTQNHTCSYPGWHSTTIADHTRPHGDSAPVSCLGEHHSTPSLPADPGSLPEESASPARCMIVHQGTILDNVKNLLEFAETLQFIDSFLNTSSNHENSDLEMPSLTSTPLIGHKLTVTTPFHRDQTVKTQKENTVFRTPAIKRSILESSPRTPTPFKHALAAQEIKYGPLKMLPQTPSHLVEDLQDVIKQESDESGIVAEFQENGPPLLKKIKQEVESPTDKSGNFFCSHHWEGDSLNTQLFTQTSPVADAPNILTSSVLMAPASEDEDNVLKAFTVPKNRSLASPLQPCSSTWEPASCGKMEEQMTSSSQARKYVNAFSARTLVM
Chain of Bile acid receptor (Homo sapiens) (Q96RI1 whole entry, looked up, the tested form may be a part): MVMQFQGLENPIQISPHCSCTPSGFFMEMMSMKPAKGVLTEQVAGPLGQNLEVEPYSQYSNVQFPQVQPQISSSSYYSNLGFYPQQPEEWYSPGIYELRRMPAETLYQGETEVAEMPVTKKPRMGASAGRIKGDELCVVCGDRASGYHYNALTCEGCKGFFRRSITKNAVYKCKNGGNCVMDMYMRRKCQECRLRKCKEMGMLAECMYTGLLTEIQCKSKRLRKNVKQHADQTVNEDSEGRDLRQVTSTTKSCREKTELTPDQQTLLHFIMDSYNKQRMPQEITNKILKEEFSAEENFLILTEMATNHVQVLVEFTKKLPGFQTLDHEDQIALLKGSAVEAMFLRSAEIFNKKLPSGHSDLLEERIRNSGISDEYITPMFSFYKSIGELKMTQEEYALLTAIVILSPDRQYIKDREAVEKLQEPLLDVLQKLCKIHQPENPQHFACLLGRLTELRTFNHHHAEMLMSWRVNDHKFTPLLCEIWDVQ

CN(C)C(=S)SC(=S)N(C)C
not listed: [13] | [14] | [15] | [16] | [17] | [18] | [19]
inactive: all other assays above

CCCCCCCCCCCCCCCC(=O)OC/C=C(C)/C=C/C=C(C)/C=C/C1=C(C)CCCC1(C)C
active: [3] 2.37 µM
not listed: [8] | [10] | [16] | [17] | [18] | [19]
inactive: all other assays above

CCCCCCCCCCCCCCN(CCO)CCO
active: [16] 162 µM
not listed: [6] | [7] | [9] | [13] | [17] | [18] | [19]
inactive: all other assays above

CCCC[P+](CCCC)(CCCC)CCCC
not listed: [8] | [10] | [15] | [16] | [17] | [18] | [19]
inactive: all other assays above

CCN(CC)C(=O)N(CC)CC
inactive: [1] | [2] | [3] | [4] | [5] | [7] | [16] | [9] | [11] | [12]

Nc1c(Cl)cc(Cl)cc1[N+](=O)[O-]
not listed: [4] | [6] | [7] | [10] | [18] | [19]
inactive: all other assays above

CC(C)NCC(O)COc1ccc(CC(N)=O)cc1 (stereo not drawn)
not listed: [4] | [7] | [10] | [12] | [14] | [18] | [19]
inactive: all other assays above

COc1cc(Cl)c(OC)cc1N
not listed: [4] | [9] | [10] | [15] | [17] | [19]
inactive: all other assays above

Nc1c(S(=O)(=O)O)cc(Br)c2c1C(=O)c1ccccc1C2=O
active: [3] 72.4 µM
not listed: [4] | [6] | [7] | [8] | [13] | [18] | [19]
inactive: all other assays above

COCCOCCOCCO
not listed: [4] | [7] | [14] | [16] | [17]
inactive: all other assays above

CCCC1O[C@@H]2C[C@H]3[C@@H]4CCC5=CC(=O)C=C[C@]5(C)[C@H]4[C@@H](O)C[C@]3(C)[C@]2(C(=O)CO)O1 (stereo partly drawn)
inactive: [1] | [3] | [19] | [5] | [7] | [16] | [10] | [11] | [12]
active: [2] 9.41 µM
